Measurements as given in PubChem BioAssay (NCATS).
Results filed as inconclusive are left out. Calls of active or inactive are those of the source. Unless noted, calls follow the shape of the dose curve; as a rule, active = well fitted curve in the direction sought with a large enough effect; inconclusive = small, poorly fitted or top-dose-only effect, or another doubt; inactive = no such curve, though single readings can be large; an effect the other way counts as inactive or inconclusive.

Columns and labels:
[1] = target: Lysosomal acid glucosylceramidase (Homo sapiens) (UniProt P04062); test: Glucocerebrosidase-p2 (AID 348; in the data active = potency below about 10 µM; also: potency is read from the fitted curve at half-maximal effect); settings: purified GBA, blue fluorogenic substrate, 40 min
Chain of Lysosomal acid glucosylceramidase (Homo sapiens) (P04062 whole entry, looked up): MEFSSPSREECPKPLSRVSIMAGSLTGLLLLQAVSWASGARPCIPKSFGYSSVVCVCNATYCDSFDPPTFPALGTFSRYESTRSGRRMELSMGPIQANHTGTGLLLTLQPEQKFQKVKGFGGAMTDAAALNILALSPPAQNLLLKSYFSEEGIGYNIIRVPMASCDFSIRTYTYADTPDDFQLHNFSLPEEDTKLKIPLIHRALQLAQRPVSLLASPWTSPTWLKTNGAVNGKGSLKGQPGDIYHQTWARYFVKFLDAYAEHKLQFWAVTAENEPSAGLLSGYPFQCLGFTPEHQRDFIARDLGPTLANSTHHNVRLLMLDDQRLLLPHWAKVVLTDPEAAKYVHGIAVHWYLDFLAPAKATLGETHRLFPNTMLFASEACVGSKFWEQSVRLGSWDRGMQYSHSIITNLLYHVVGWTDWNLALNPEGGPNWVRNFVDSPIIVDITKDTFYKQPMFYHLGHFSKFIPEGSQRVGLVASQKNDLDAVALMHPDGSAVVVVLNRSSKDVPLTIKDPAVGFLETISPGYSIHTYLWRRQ
Outline: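 Compounds titrated from 0.6 nM upwards against 0.2 nM enzyme in pH 5.9 citric acid/KH2PO4, taurocholate, tween-20; blue fluorogenic substrate 80 uM, 40 min room temperature, stopped and read Ex 365/Em 440 for AC50.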

[2] = AP1 Signaling Pathway (AID 357; active = well fitted curve in either direction with a large enough effect, not every such curve was filed as active;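 also: ME-180 reporter cells stimulated with EGF at its EC50 level; % is scaled to controls: 0 for no effect and ±100 for the full control effect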); settings: ME-180 AP-1-bla reporter, EGF-induced, beta-lactamase ratio, 5 h; at 7.69 µM (top of the series) unless noted
Outline: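 AP-1-bla ME-180 cells, Opti-MEM + 0.5% dialyzed FBS, plated overnight 37 °C. Cpd titration + EC50 EGF, 5 h 37 °C. CCF4 2.5 h RT; ex 405, em 460/530 ratio → %activity, AC50.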

[3] = target: Cytochrome P450 1A2 (Homo sapiens) (UniProt P05177); test: p450-cyp1a2 (AID 410; calls by dose curve; also: potency is read from the fitted curve at half-maximal effect); settings: recombinant CYP1A2, luciferin-ME demethylation, luminescence; series mostly up to 57 µM
Chain of Cytochrome P450 1A2 (Homo sapiens) (P05177 whole entry, looked up): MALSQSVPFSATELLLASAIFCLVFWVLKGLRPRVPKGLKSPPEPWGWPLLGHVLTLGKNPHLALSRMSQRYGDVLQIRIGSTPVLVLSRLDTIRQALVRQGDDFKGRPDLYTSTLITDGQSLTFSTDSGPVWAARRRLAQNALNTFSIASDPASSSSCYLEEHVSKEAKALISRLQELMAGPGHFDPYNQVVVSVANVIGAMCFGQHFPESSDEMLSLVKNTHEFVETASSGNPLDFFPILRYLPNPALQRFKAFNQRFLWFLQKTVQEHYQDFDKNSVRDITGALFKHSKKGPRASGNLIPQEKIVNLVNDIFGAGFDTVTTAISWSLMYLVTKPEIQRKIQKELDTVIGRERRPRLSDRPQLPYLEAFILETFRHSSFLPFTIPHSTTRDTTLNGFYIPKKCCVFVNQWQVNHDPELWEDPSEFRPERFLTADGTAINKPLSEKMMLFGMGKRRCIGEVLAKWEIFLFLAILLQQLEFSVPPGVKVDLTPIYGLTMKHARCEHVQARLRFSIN
Outline: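 Human CYP1A2 (20nM) demethylated Luciferin-ME at its Km (100uM) in 100mM KPO4. After 10 min compound preincubation, NADPH regeneration ran the reaction 60 min at room temperature. Luciferin was read by luminescence, normalized to 57 uM furafylline.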

[4] = Stat Signaling Pathway (AID 446; active = well fitted curve in either direction with a large enough effect, not every such curve was filed as active;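 also: ME-180 cervical cancer cells given 40 pM IL-6 alongside compound; SIE-controlled beta-lactamase reporter measured as 460/530 nm FRET emission ratio; % is scaled to controls: 0 for no effect and ±100 for the full control effect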); settings: ME-180 SIE beta-lactamase reporter, IL-6 stimulated, 5 h; at 7.69 µM (top of the series) unless noted
Outline: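 Reporter line: ME-180 cervical carcinoma, SIE-beta-lactamase. Treatment: compound with 40 pM IL-6, 5 hrs, 37 C, in low-serum OPTI-MEM with 10 mM HEPES pH 7.3. Detection: 460/530 nm fluorescence.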

[5] = target: Glucocorticoid receptor (Homo sapiens) (UniProt P04150); test: GR-GFP Redistribution (AID 450;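 active = compounds whose dose series gives a full or clear partial fitted curve of increased nuclear translocation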; also: potency is read from the fitted curve at half-maximal effect); settings: U2OS GR-GFP nuclear translocation, laser cytometry, 2 h
Chain of Glucocorticoid receptor (Homo sapiens) (P04150 whole entry, looked up, the tested form may be a part): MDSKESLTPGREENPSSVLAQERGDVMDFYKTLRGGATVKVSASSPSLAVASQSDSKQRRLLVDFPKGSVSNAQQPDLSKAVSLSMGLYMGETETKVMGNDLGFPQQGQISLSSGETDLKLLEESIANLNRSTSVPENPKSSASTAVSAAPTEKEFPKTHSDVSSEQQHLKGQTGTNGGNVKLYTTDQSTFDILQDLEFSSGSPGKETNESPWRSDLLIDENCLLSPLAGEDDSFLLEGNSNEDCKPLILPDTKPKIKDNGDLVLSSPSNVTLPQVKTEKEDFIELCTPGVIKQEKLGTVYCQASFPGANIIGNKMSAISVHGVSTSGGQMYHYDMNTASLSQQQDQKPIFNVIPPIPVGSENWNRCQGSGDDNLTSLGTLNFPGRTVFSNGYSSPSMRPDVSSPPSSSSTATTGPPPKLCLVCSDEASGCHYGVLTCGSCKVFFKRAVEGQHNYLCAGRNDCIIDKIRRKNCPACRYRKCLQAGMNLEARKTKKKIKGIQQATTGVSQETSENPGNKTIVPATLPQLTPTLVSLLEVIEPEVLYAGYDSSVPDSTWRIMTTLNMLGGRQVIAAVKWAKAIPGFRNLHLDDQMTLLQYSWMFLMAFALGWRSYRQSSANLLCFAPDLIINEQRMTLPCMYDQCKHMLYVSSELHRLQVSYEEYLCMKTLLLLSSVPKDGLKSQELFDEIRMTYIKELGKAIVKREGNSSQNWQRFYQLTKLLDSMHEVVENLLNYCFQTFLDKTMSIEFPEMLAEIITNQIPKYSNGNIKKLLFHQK

[6] = target: Glucocorticoid receptor (Homo sapiens) (UniProt P04150); test: GR-EFC Redistribution (AID 451; calls by dose curve; also: potency is read from the fitted curve at half-maximal effect); settings: CHO-K1 GR-EFC translocation, beta-gal luminescence, 2 h
Outline: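 Translocation of GR-ED fusion to nuclear EA restores b-gal, read by luminescence after 1 h room-temperature detection. Engineered CHO-K1 biosensor cells, 1,000/well, exposed 2 h at 37 C to titrations up to 46 uM final.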

[7] = target: Mitogen-activated protein kinase 10 (Mus musculus) (UniProt Q61831); test: JNK3 AlphaScreen Assay (AID 530; active = well fitted curve in either direction with a large enough effect, not every such curve was filed as active;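 also: kinase came from lysate of stimulated human HepG2 cells; signal reports phosphorylation of biotinylated GST-cJun 1-79 at Ser73 with 10 µM ATP; % is scaled to controls: 0 for no effect and ±100 for the full control effect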); settings: JNK3 lysate, c-Jun phosphorylation; series mostly up to 57.1 µM
Outline: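 Room-temperature AlphaScreen kinase assay; pre-activated HepG2 lysate as JNK3 source, biotin-GST-cJun(1-79) substrate, 10 uM ATP, compound 15 min preincubation.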

[8] = target: Cytochrome P450 3A4 (Homo sapiens) (UniProt P08684); test: qHTS Assay for Inhibitors and Substrates of Cytochrome P450 3A4 (AID 884); settings: recombinant CYP3A4, Luciferin-PPXE luminescence; series mostly up to 57.1 µM; also: potency is read from the fitted curve at half-maximal effect; nearly all actives have a fitted effect of over 50% in size
Chain of Cytochrome P450 3A4 (Homo sapiens) (P08684 whole entry, looked up): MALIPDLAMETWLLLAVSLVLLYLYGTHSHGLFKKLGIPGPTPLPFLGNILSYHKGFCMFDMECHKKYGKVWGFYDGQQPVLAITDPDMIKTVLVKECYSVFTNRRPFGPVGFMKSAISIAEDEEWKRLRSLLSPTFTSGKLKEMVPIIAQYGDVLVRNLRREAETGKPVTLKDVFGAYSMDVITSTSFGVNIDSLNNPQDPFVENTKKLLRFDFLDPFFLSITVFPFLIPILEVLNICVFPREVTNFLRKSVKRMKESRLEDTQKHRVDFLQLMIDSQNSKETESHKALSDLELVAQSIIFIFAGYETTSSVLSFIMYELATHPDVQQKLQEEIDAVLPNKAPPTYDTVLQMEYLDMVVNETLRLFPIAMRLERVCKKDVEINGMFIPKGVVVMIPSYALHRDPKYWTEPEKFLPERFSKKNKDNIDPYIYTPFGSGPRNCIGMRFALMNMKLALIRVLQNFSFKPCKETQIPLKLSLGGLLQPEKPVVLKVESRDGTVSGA
Outline: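 20 nM human CYP3A4 with 25 uM Luciferin-PPXE (at KM) in 200 mM KPO4, preincubated 10 min with compound; NADPH regeneration started a 60 min RT reaction. Luciferin detected by luminescence, normalized to 57 uM ketoconazole as full inhibition.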

[9] = target: Cytochrome P450 3A4 (Homo sapiens) (UniProt P08684); test: qHTS Assay for Activators of Cytochrome P450 3A4 (AID 885); settings: recombinant CYP3A4, Luciferin-PPXE luminescence, 60 min; series mostly up to 57.1 µM; also: nearly all actives have a fitted effect of over 65% in size
Outline: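 Signal was normalized against complete inhibition by 57 uM ketoconazole. The reaction used 20nM CYP3A4 with 25uM Luciferin-PPXE, 10-min compound preincubation and a 60-min NADPH-supported step at RT.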

[10] = target: Cytochrome P450 2C19 (Homo sapiens) (UniProt P33261); test: qHTS Assay for Inhibitors and Substrates of Cytochrome P450 2C19 (AID 899); settings: recombinant CYP2C19, luciferin-H EGE luminescence; series mostly up to 57.1 µM; also: potency is read from the fitted curve at half-maximal effect; nearly all actives have a fitted effect of over 60% in size
Chain of Cytochrome P450 2C19 (Homo sapiens) (P33261 whole entry, looked up): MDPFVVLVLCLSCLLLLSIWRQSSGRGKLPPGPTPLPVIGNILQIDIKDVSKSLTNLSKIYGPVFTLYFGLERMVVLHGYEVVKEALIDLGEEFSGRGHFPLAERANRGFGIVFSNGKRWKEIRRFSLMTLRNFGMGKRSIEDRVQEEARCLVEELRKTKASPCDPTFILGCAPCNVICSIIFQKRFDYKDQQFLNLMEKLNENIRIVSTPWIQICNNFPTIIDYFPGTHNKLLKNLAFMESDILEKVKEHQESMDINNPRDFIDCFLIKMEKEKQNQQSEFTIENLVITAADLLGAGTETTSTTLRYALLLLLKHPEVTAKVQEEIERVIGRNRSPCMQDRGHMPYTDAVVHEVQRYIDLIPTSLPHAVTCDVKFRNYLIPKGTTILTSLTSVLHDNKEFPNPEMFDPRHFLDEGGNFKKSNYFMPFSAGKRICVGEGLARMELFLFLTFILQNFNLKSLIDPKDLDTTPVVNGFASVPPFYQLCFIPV
Outline: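 Reactions contain 5nM enzyme, 10uM Luciferin-H EGE (KM) and 50mM KPO4; compound preincubates 10 min at 37C, NADPH regeneration starts turnover for 60 min. Luminescence after detection reagent gives activity.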

[11] = qHTS Assay for Lipid Storage Modulators (AID 1519; calls by dose curve); settings: Drosophila S3 cells, BODIPY lipid droplet/cell ratio, laser cytometry, cells loaded with oleic acid; for activity change, negative = inhibition: at 57.5 µM (top of the series)
Outline: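 Cells seeded at 5,000 per well were treated with compounds over a concentration series and loaded with oleic acid (400 uM, as added). Lipid droplet fluorescence (488 nm excitation, 500-530 nm channel) was read by laser-scanning cytometry and normalized to 20 uM Triacsin C.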

[12] = target: Dual specificity protein kinase CLK4 (Homo sapiens) (UniProt Q9HAZ1); test: qHTS Assay for Inhibitors of CDC-like Kinase 4 (Kinase-Glo Assay) (AID 1770); settings: recombinant Clk4, Kinase-Glo ATP depletion luminescence; series mostly up to 66.7 µM; also: nearly all actives have a fitted effect of over 65% in size; also: potency is read from the fitted curve at half-maximal effect
Chain of Dual specificity protein kinase CLK4 (Homo sapiens) (Q9HAZ1 whole entry, looked up): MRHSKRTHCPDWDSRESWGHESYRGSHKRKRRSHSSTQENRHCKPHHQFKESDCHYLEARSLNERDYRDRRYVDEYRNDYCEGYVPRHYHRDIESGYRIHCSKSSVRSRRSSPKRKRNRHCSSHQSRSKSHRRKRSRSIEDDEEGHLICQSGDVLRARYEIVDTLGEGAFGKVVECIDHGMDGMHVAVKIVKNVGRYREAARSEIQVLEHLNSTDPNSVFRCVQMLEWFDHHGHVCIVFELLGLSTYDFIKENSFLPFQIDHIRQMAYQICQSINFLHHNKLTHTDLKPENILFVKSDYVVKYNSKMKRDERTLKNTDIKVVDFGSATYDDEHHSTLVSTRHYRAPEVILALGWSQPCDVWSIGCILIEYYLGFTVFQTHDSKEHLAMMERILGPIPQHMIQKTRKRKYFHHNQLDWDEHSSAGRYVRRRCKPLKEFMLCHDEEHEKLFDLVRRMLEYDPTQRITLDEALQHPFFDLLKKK
Outline: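 Substrate mix (RS peptide 100 uM, ATP 1 uM) dispensed, compound pinned in, then Clk4 added to 25 nM final. Incubated 4.5 h at RT; Kinase-Glo reagent added, luminescence read after 5 min.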

[13] = target: Dual specificity protein kinase CLK4 (Homo sapiens) (UniProt Q9HAZ1); test: qHTS Assay for Inhibitors of CDC-like Kinase 4 (ADP-Glo Assay) (AID 1771); settings: recombinant CLK4, ADP-Glo luminescence; series mostly up to 80 µM; also: nearly all actives have a fitted effect of over 70% in size; also: potency is read from the fitted curve at half-maximal effect
Outline: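 Clk4 (25 nM) was incubated 1 hr at room temperature with 100 uM RS repeat peptide and 1 uM ATP in buffer with 2 mM MgCl2, 0.5 mM EGTA, 2.5 mM DTT. ADP formed was quantified by ADP-Glo luminescence.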

[14] = Primary qHTS for small molecule stabilizers of the endoplasmic reticulum resident proteome: Secreted ER Calcium Modulated Protein (SERCaMP) assay (AID 1508630); settings: SH-SY5Y GLuc-SERCaMP (Gaussia luciferase released on ER calcium loss) secretion, thapsigargin, luminescence; series mostly up to 38.4 µM; also: % is scaled to controls: 0 for no effect and ±100 for the full control effect
Outline: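 GLuc-SERCaMP-expressing SH-SY5Y cells, pretreated 16 h with compound, are challenged with thapsigargin to empty ER calcium stores; after 4 h, coelenterazine is added directly to the medium and luminescence is imaged.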

[15] = NFAT Signaling Pathway (AID 444; active = well fitted curve in either direction with a large enough effect, not every such curve was filed as active); settings: Jurkat NFAT-bla M1, carbachol, beta-lactamase ratio, 5 h; at 7.69 µM (top of the series) unless noted
Outline: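 Read-out: CCF4 FRET ratio (460 nm/530 nm) after 1 h RT dye loading, used for %activity and AC50 from titration series. Cells: Jurkat NFAT-β-lactamase/M1 line, treated with compound plus 1 uM carbachol for 5 h, 37 °C.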

[16] = target: 3',5'-cyclic-AMP phosphodiesterase 4B (Homo sapiens) (UniProt Q07343); test: qHTS Assay for Inhibitors of PDE-IV (AID 607; active = well fitted activation curve with a large enough effect in the main read-out, with a control signal flat, not every such curve was filed as active; also: % of control where 0% means no effect); settings: HEK293 ACTOne CNG channel cells, membrane potential fluorescence; series mostly up to 22.9 µM
Chain of 3',5'-cyclic-AMP phosphodiesterase 4B (Homo sapiens) (Q07343 whole entry, looked up): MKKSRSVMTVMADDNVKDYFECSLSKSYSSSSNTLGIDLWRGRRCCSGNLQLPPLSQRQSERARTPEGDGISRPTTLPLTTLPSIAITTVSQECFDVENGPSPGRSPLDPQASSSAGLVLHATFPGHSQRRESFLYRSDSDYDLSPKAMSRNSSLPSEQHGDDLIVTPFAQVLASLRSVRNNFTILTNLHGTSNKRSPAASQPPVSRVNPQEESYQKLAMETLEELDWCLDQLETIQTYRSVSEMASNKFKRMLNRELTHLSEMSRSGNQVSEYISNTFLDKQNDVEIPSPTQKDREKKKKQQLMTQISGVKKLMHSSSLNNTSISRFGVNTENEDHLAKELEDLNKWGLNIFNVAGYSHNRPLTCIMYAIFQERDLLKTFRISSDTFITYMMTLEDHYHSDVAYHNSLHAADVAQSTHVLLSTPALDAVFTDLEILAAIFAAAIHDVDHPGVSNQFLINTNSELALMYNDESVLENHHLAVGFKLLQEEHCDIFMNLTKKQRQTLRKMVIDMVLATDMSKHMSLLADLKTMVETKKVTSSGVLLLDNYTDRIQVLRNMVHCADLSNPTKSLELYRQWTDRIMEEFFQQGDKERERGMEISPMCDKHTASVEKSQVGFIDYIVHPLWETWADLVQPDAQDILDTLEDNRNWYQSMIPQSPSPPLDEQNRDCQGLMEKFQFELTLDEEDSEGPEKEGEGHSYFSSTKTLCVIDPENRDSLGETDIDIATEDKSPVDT
Outline: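 Cell-based read-out of cAMP via a modified cyclic nucleotide-gated channel and membrane potential dye (535/590 nm) in HEK293 cells expressing PDE4 endogenously. Compounds tested up to 22.9 uM final; 100 uM RO 20-1724 reference.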

[17] = target: Ubiquitin carboxyl-terminal hydrolase 1 (Homo sapiens) (UniProt O94782); test: Inhibitors of USP1/UAF1: Pilot qHTS (AID 504865); settings: purified USP1/UAF1, Ub-rhodamine cleavage fluorescence; series mostly up to 54.9 µM;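 also: rhodamine fluorescence freed from ubiquitin-rhodamine substrate followed over time; top concentration of the series differs between compounds; % is scaled to controls: 0 for no effect and ±100 for the full control effect; nearly all actives have a fitted effect of over 35% in size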
Chain of Ubiquitin carboxyl-terminal hydrolase 1 (Homo sapiens) (O94782 whole entry, looked up): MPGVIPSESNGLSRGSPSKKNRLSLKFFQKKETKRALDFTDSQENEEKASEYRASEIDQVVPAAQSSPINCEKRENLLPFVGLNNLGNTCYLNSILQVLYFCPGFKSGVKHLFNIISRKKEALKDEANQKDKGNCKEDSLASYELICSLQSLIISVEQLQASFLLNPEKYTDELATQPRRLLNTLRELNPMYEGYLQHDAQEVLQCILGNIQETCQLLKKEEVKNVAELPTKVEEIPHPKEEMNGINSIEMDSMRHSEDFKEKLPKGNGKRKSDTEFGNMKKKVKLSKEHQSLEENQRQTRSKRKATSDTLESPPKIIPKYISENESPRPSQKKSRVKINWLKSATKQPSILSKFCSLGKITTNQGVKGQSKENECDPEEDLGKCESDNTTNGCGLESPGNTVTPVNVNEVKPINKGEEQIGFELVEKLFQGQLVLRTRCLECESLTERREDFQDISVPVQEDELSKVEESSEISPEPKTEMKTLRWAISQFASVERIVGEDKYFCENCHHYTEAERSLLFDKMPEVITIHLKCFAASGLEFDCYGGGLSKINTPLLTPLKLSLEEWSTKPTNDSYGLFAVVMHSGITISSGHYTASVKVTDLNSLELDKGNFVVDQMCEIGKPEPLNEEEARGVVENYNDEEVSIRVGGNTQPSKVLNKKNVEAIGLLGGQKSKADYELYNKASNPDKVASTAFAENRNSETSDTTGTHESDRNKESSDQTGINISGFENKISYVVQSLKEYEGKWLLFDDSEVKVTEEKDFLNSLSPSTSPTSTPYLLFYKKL
Outline: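 In 50mM HEPES pH 7.8 containing 0.5mM EDTA, 1mM TCEP, 0.1 mg/ml BSA and 0.01% Tween-20, 1nM USP1/UAF1 is exposed to compound for 15 min, then Ub-Rho (150nM final) is added and fluorescence is read over time.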

[18] = qHTS Assay for Identification of Small Molecule Agonists for Hypoxia Response Element Signaling Pathway (AID 914; active = well fitted activation curve with a large enough effect in the signal ratio, with a control signal flat, not every such curve was filed as active; the % refers to the signal ratio; also: % of control where 0% means no effect); settings: ME-180 (cervical carcinoma) HRE-bla reporter, beta-lactamase ratio, CoCl2, 17 h; activation: stronger effect = higher value
Outline: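 In Opti-MEM containing 0.5% dialyzed FBS and 10 mM HEPES, ME-180 HRE-bla cells received a compound titration and EC50 CoCl2. They were incubated 17 hours, then CCF4-loaded 2.5 hours at room temperature before ratio reading.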

[19] = measured here: cell count channel max response
[20] = measured here: lipid channel max response

Row | Structure (SMILES) | Potency [1] | activity change, negative = inhibition [2] | Potency [3] | activity, negative = inhibition [4] | Potency [5] | Potency [6] | outcome [7] | Potency [8] | Potency [9] | Potency [10] | activity change, negative = inhibition [11] | max response [11, 19] | max response [11, 20] | Potency [12] | Potency [13] | Potency [14] | activity change, negative = inhibition [15] | Potency [16] | Potency [17] | activation [18]
1 | Clc1ccccc1-c1cncnc1NCc1cccs1 | > 11.4 µM (inactive) | -10.1% (inactive) | 3.98 µM (active) | -9.78% (inactive) | > 46 µM (inactive) | > 46 µM (inactive) | inactive | 0.501 µM (active) | inactive | 1.58 µM (active) | 4.06% (inactive) | 21% | 23.3% | inactive | inactive | inactive | – | – | – | –
2 | CNc1nc(-c2ccc3c(c2)OCO3)nc2ccccc12 | 11.4 µM (inactive) | 28.9% (inactive) | – | -1.35% (inactive) | > 46 µM (inactive) | > 46 µM (inactive) | inactive | – | – | – | -5.22% (inactive) | 2.96% | -1.26% | 14.1 µM (active) | 28.2 µM (active) | inactive | 1.91% (inactive) | inactive | inactive | –
3 | Cc1noc(C)c1-c1nccc(N2CCOCC2)n1 | > 11.4 µM (inactive) | 19% (inactive) | 0.631 µM (active) | 14.5% (inactive) | – | > 46 µM (inactive) | inactive | – | – | – | 6.74% (inactive) | 6.28% | 17% | 14.1 µM (active) | 14.1 µM (active) | inactive | 4.77% (inactive) | inactive | inactive | –
4 | COc1cccc(Nc2ncc3nc(-c4ccc(Cl)cc4)c(=O)n(C4CC4)c3n2)c1 | > 11.4 µM (inactive) | – | – | -10.8% (inactive) | > 9.22 µM (inactive) | > 46 µM (inactive) | inactive | – | – | – | -3.5% (inactive) | -0.959% | -5.52% | inactive | inactive | inactive | -4.19% (inactive) | inactive | inactive | –
5 | CN(C)C(=O)c1ccc(-c2cncnc2NC2CCNCC2)cc1 | > 11.4 µM (inactive) | 7.68% (inactive) | – | 15.4% (inactive) | > 46 µM (inactive) | > 46 µM (inactive) | inactive | – | – | – | 3.5% (inactive) | 11.8% | 12.7% | inactive | inactive | inactive | 9.18% (inactive) | inactive | inactive | –
6 | COc1cccc(Nc2ncc3nc(C)c(=O)n(C4CC4)c3n2)c1 | > 11.4 µM (inactive) | -16.4% (inactive) | 1.26 µM (active) | -13.4% (inactive) | > 9.22 µM (inactive) | > 46 µM (inactive) | inactive | 6.31 µM (active) | inactive | – | -5.91% (inactive) | -1.52% | -13.2% | 12.6 µM (active) | 11.2 µM (active) | inactive | 5.07% (inactive) | inactive | inactive | -3.86% (inactive)
